Compound activity: PubChem, several laboratories
PLC-gamma1 inh – PLC-gamma1 (human) inhibition, primary screen; actives 0.84% (n = 370,000); AID 720700; inhibition, % at 12.2 µM; purified PLC-gamma1, fluorogenic substrate, fluorescence; in the data active = inhibition above about 9.5%
Target sequence (P19174 whole entry, looked up): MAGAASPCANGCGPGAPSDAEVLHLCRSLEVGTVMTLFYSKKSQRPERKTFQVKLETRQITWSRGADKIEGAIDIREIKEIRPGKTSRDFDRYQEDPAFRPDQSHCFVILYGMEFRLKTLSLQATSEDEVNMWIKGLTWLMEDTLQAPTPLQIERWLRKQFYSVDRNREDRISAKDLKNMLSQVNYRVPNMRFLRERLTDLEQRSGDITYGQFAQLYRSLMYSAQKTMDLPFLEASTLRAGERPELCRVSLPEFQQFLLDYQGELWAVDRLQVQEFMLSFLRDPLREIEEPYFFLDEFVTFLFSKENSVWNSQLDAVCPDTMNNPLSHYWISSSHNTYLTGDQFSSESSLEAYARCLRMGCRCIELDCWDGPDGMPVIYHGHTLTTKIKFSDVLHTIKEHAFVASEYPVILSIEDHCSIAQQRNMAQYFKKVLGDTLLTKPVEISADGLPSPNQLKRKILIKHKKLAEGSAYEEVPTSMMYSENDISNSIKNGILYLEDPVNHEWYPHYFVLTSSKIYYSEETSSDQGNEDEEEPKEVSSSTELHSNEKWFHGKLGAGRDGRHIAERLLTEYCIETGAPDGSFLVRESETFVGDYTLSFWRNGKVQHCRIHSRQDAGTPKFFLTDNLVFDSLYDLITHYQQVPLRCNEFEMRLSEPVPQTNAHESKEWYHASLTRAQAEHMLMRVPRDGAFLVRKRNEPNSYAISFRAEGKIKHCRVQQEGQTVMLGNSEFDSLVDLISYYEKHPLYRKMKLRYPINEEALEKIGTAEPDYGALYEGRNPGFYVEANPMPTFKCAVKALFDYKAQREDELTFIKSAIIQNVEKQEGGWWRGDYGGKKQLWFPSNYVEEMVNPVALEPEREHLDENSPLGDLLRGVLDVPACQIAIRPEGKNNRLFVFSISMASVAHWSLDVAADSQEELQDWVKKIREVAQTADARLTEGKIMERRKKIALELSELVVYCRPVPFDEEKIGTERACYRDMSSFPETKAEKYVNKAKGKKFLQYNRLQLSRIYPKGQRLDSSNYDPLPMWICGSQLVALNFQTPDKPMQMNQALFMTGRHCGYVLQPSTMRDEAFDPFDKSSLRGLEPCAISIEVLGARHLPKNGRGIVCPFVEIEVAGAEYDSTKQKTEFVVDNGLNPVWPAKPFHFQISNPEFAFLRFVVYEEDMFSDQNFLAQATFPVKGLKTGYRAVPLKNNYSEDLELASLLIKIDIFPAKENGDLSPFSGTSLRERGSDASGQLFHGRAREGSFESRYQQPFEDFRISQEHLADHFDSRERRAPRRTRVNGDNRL
Rce1 inh – yeast Ras-converting enzyme inhibition; calls only; Q03530; actives 0.27% (n = 290,000); AID 2563; yeast membranes, quenched prenylated peptide cleavage fluorescence;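 active = fall in fluorescence gain of 50% or more versus controls, with final raw signal at or below 3038400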
PLCb3 inh – PLC-beta3 (human) inhibition, primary screen; Q01970; Purified PLC-beta3, fluorogenic substrate, fluorescence; inhibition, % at 12.2 µM; actives 0.18% (n = 370,000); in the data active = inhibition above about 11%
ADAM10 inh – inhibits human ADAM10; recombinant ADAM10, EDANS/DABCYL FRET peptide cleavage, 3 h; actives 0.62% (n = 370,000); inhibition, % at 7 µM;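 active = inhibition above a per-campaign cutoff equal to the mean of compounds falling between control-based bounds plus 3 SD, cut at about 20% in these data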
ADAM17 inh – ADAM17 inhibition, QFRET primary screen | P78536 | recombinant ADAM17, EDANS/DABCYL FRET peptide cleavage | inhibition, % at 6.95 µM | actives 0.83% (n = 370,000) | AID 720648;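 active = inhibition above the mean of compounds lying between control limits plus 3 SD, set per campaign, cut at about 8.5% in these data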
ADAM10 ctr – ADAM10 inhibition, counter-screen for ADAM17 exosite hits; inhibition, % at 6.95 µM; shares compounds with ADAM17 inh; actives 47% (n = 2,900); recombinant ADAM10, EDANS/DABCYL FRET peptide cleavage, 3 h;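 active = mean inhibition over the triplicate runs exceeds the activity threshold set in the earlier primary screen, cut at about 20% in these data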
ADAM17 confirm – confirmation of inhibitors of human ADAM17; shares compounds with ADAM17 inh; recombinant ADAM17, EDANS/DABCYL QFRET peptide cleavage; inhibition, % at 6.95 µM; actives 65% (n = 2,900); AID 743257;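 active = mean inhibition across replicates above the hit cutoff set in the primary screen, cut at about 8.5% in these data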
Each line names hits and unclear results; the compound was inactive in the other large screens (follow-up assays come after a bar, where shown). Rows were chosen to be rich in hits. Some 2.1% of all compounds tested hit in one or more screens of this group.

COc1cccc(NCc2cc(=O)oc3cc(C)c(C(C)C)cc23)c1	none
Cc1csc(NC(=O)CSc2ccc([N+](=O)[O-])cn2)n1	ADAM17 inh 8.7 | ADAM10 ctr inactive | ADAM17 confirm inactive
Cc1ccc(NC(=S)NNc2ccc([N+](=O)[O-])cc2S(=O)(=O)Nc2ccccc2C(=O)O)cc1C	none
NC(=O)[C@H]1CC2(CC(c3cccc(NC(=O)COc4ccc(Cl)cc4)c3)=NO2)CN1C(=O)c1ccccc1C(=O)c1ccccc1 (some centres not stated)	ADAM17 inh 8.7 | ADAM10 ctr 24.0 | ADAM17 confirm 15.1
CCOC(=O)C1C(=O)NC(C(=O)OCC)(C(=O)OCC)C1C(C)CC (configuration not stated)	none (no result: Rce1 inh)
O=[N+]([O-])c1ccc(NN=Cc2ccccc2O)nc1	none (no result: Rce1 inh)
COCCNc1nc(-c2ccccc2F)c2sc(-c3ccccc3)cc2n1	none (no result: Rce1 inh)
Cc1c(Cl)c([N+](=O)[O-])nn1CC(=O)NC12CC3CC(CC(C3)C1)C2	ADAM17 inh 11.3 | ADAM10 ctr inactive | ADAM17 confirm inactive
CCc1ccc(C(=O)/C=C2\Sc3ccccc3NC2=O)cc1	ADAM17 inh 8.8 | ADAM10 ctr inactive | ADAM17 confirm 10.9
CC1(C)CC(=O)c2c(O)c(-c3ccccc3)c(=O)n(-c3ccccc3)c2C1	none
CCCCn1nnnc1C(c1cc2ccccc2o1)N1CCN(c2cc(C)nc3ccccc23)CC1 (configuration not stated)	ADAM17 inh 8.8 (no result: Rce1 inh) | ADAM10 ctr inactive | ADAM17 confirm inactive
CCOc1cc2c3c(c1)C1(C(=O)N3C(C)(C)C=C2C)C(C#N)=C(N)Oc2cc(O)ccc21 (configuration not stated)	ADAM17 inh 9.0 | ADAM10 ctr inactive | ADAM17 confirm 12
Cc1cc(NC(=O)COC(=O)C(Nc2ccc(C(F)(F)F)cc2Cl)C(C)C)no1 (configuration not stated)	ADAM17 inh 10.1 | ADAM10 ctr 41.2 | ADAM17 confirm 23.6
COc1c(NC=O)c2c(c([N+](=O)[O-])c1OC)C(=O)OC2	ADAM17 inh 8.8 (no result: Rce1 inh) | ADAM10 ctr inactive | ADAM17 confirm inactive
COC(=O)c1ccc(CN2C(=O)C(C)N(C(=O)c3c(F)cccc3F)c3ccccc32)cc1 (configuration not stated)	ADAM17 inh 11.3 | ADAM10 ctr inactive | ADAM17 confirm 15.2
CCn1c2c(n(C(C)=O)c1=O)C[C@@H](c1ccccc1)[C@@H](C)[C@@H](C(=O)N1CCCC1)C2	none (no result: Rce1 inh)
O=C(COC(=O)C1(c2ccc(F)cc2)CCCC1)NCc1ccco1	none
CN(C)c1ccc(N=Nc2ccccc2C(=O)OCC(=O)NC2CCCC2)cc1	none
COc1ccccc1NC(=O)c1ccc(NC(=O)COC(=O)CCC2CCCC2)cc1	ADAM17 inh 9.4 (no result: Rce1 inh) | ADAM10 ctr 27 | ADAM17 confirm 15
COc1cc(OC)cc(C(=O)NC2CCN(CC(=O)Nc3cccc4ccccc34)CC2)c1	ADAM17 inh 12 | ADAM10 ctr inactive | ADAM17 confirm inactive
O=C(Nc1ccc2c(c1)OCO2)c1cccc(F)c1	none
O=C(c1cccc(COc2ccc(Cl)cc2Cl)c1)N1CCN(c2ccccn2)CC1	ADAM17 inh 10.7 | ADAM10 ctr inactive | ADAM17 confirm 9.3
CC1(c2nnc(-c3cccc(Cl)c3)o2)CC(c2ccc(F)cc2)=NO1 (configuration not stated)	ADAM17 inh 11.5 | ADAM10 ctr inactive | ADAM17 confirm inactive
COc1ccccc1NC(=O)N(C)C[C@H]1OCc2cnnn2CCCC(=O)N([C@@H](C)CO)C[C@H]1C	none (no result: Rce1 inh)
Cc1ccc(S(=O)(=O)NCCC(=O)Nc2ccc(Cl)c(Cl)c2)cc1	ADAM17 inh 9.2 | ADAM10 ctr 25 | ADAM17 confirm 15
Cc1c(NC(=O)c2cccc(NC(=O)COc3ccc(C#N)cc3)c2)c(=O)n(-c2ccccc2)n1C	none (no result: Rce1 inh)
O=C(Nc1ccc2c(c1)OCCO2)C(c1ccnc2ccccc12)N1CCN(c2ccc(C(F)(F)F)cn2)CC1 (configuration not stated)	ADAM17 inh 10.7 (no result: Rce1 inh) | ADAM10 ctr 54.0 | ADAM17 confirm 25.1
COC(=O)[C@]12CCCCC=C1N(Cc1ccc3c(c1)OCO3)C(=O)[C@H](CC(=O)NCc1cccc3ccccc13)C2	ADAM17 inh 8.9 (no result: Rce1 inh) | ADAM10 ctr 33.3 | ADAM17 confirm 22.3
Cc1ccc2nc(-c3ccncc3)cc(-c3ccccc3)c2c1	none
CCCCCC(=O)N1C[C@H](n2cc(COC(=O)c3ccccc3)nn2)[C@@H](O)C[C@@H]1c1ccc(C)cc1	ADAM17 inh 9.8 (no result: Rce1 inh) | ADAM10 ctr 33 | ADAM17 confirm 17
O=C(c1ccco1)N1CCN(c2nc(C3CC3)nc3c2nnn3Cc2ccccc2Cl)CC1	ADAM17 inh 11 | ADAM10 ctr inactive | ADAM17 confirm inactive
CCCCCCCCN1C(=O)[C@@H](CC(=O)N2CCN(C(=O)c3ccco3)CC2)C[C@@]2(C(=O)OC)C1=C[C@H](C(C)C)O[C@@H]2C1CC1	none (no result: Rce1 inh)
COc1ccc(OC)c(-c2nnc3n2N=C(c2ccc(OC)c(OC)c2)CS3)c1	none (no result: Rce1 inh)
OCC1OC(c2ccccc2)OC2COC(c3ccccc3)OC12 (configuration not stated)	none (no result: Rce1 inh)
CS(=O)(=O)/C(C#N)=C/c1cccn1S(=O)(=O)c1ccccc1	none
CCCc1cc(-c2[nH]ncc2-c2ccc3c(c2)OCCCO3)c(O)cc1O	ADAM17 inh 11 | ADAM10 ctr 27 | ADAM17 confirm 14
C[C@@H]1CC[C@]2(O[C@H](CCO)C[C@@H](O)[C@@H]2O)O1	ADAM17 inh 8.8 | ADAM10 ctr inactive | ADAM17 confirm inactive
COc1ccc(C2=Nn3c(nnc3-c3ccccc3F)SC2)cc1OC1CCCC1	ADAM10 inh 27, ADAM17 inh 11 (no result: Rce1 inh) | ADAM10 ctr 24 | ADAM17 confirm 17
CCOC(=O)c1sc(NC(=O)CN2C(=O)NC3(CC(C)CC(C)(C)C3)C2=O)c(C(=O)OCC)c1C (configuration not stated)	none
O=C1CC(NS(=O)(=O)c2ccc([N+](=O)[O-])cc2)CN1c1cccc(F)c1 (configuration not stated)	none
C/C(=N\Nc1cc(C(F)(F)F)ccc1Cl)c1ccccc1O	none
